PubChem BioAssay AID493036 (Sanford-Burnham Center for Chemical Genomics, 2011)
The campaign covered roughly 330,000 compounds. About 560 (0.17%) were called active.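 How the source made its calls: active means activation at or above 40% of the spot to cytoplasm intensity ratio, with at least 20 cells analyzed; inconclusive means wells under 20 cells, flagged as cytotoxic or low count; inactive means the rest.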 What follows is part of a selection rich in actives, with near analogues and random picks from the rest.

Tests used:
[1] = NTR1-driven beta-arrestin-GFP spot formation – imaging, U2OS cells, high content, primary screen (AID 493036); details: agonist mode, measured here: cell count, cytotoxicity flag, at 20 µM;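 on activation: 0% = DMSO without peptide and 100% = 100 nM NTR1 peptide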
[2] = molecular target: Neurotensin receptor type 1 (Homo sapiens) (UniProt P30989); experiment: as above; details: agonist mode, at 20 µM, stronger effect = higher value
Sequence of Neurotensin receptor type 1 (Homo sapiens) (P30989 whole entry, looked up): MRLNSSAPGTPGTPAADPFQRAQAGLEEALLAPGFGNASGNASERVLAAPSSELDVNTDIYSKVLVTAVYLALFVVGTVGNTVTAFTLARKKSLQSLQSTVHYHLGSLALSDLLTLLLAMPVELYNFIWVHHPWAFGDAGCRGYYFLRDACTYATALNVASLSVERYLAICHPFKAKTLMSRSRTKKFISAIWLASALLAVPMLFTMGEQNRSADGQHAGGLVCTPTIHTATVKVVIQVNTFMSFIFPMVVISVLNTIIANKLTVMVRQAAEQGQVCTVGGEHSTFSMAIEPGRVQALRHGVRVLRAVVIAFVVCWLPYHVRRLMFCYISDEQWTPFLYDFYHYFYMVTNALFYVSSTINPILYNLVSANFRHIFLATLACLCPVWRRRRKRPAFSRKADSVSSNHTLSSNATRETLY

SMILES	cell count [1]	activation [2]
COc1cccc(N2C(=O)NC(=O)/C(=C\c3ccc([N+](=O)[O-])s3)C2=O)c1	25 cells	-0.6% (inactive)
O=C(O)COc1ccccc1/C=C1\C(=O)NC(=O)N(CCC2=CCCCC2)C1=O	52 cells	0% (inactive)
COc1ccc(C(=O)C2CN(C)CC2C(=O)c2ccc(OC)cc2)cc1 (stereo not given)	41 cells	-0.1% (inactive)
CC1CCCCN1Cc1cccnc1 (stereo not given)	41 cells	1.8% (inactive)
O=C(CCCn1c(=O)[nH]c2cc(Cl)ccc2c1=O)N1CCC2(CC1)OCCO2	62 cells	1.7% (inactive)
COC(=O)C1=C(c2cc3ccccc3s2)C[C@@H]2CC[C@H]1N2C(=O)NCCO	97 cells	0.3% (inactive)
O=C1NC(=O)N(Cc2ccco2)C(=O)/C1=C\c1ccc(-c2ccc(F)cc2)o1	62 cells	23.3% (inactive)
Cc1cccc(N2C(=O)NC(=O)/C(=C\c3cnn(-c4ccccc4)c3)C2=O)c1	57 cells	45.7% (active)
O=C1NC(=O)N(c2ccccc2)C(=O)/C1=C/c1ccc([N+](=O)[O-])s1	47 cells	-0.1% (inactive)
O=C1NC(=O)N(CCc2ccc(F)cc2)C(=O)/C1=C/C=C/c1ccccc1	50 cells	41.5% (active)
